A selection: hits, their analogues and other compounds. The true share with any hit is near 7.5%.
VACV Venus inh = inhibitors of vaccinia virus (Venus reporter); Vaccinia virus Venus reporter expression, fluorescence; Potency, µM (doses to about 36.5 µM), for the others: top-dose activity change, negative = inhibition, hits mostly inhibitors; 330,000 compounds, 0.46% hits; AID 720580; calls by dose curve; tested in A549 cells; note: potency is the fitted concentration of half-maximal effect; nearly all actives have a fitted effect of over 30% in size
HCV inhibitor = blocks hepatitis C virus; Huh7.5.1 HCVcc-Cre infection, luciferase reporter, 44 h; Potency, µM (series often up to 41.8 µM), without a hit: at the top dose activity change, negative = inhibition, hits mostly inhibitors; 340,000 compounds, 3.4% hits; note: potency is the fitted concentration of half-maximal effect
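Cells (1,000/well) were plated 4 h before compound, then infected with HCVcc-Cre virus (~0.5 moi). After 44 h further culture, infection was read as luciferase luminescence following a 15 min substrate incubation at room temperature.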
FMDV antiviral = blocks foot and mouth disease virus; 410,000 compounds, 1.2% hits; Potency, µM (top dose mostly 57.9 µM), for the others: at the top dose activity change, negative = inhibition, most hits filed as inhibitors; FMDV antiviral cell-based qHTS; calls by dose curve; tested in HEK293T cells; note: read-out not given here; potency is the fitted concentration of half-maximal effect; nearly all actives have a fitted effect of over 45% in size
VACV mCherry inh = inhibitors of vaccinia virus infection (mCherry reporter signal); Vaccinia virus mCherry reporter infection, fluorescence; Potency, µM (highest dose often 36.5 µM), for the others: top-dose activity change, negative = inhibition, usual class: inhibitors; 310,000 compounds, 0.63% hits; calls by dose curve; tested in A549 cells; note: potency is the fitted concentration of half-maximal effect; nearly all actives have a fitted effect of over 35% in size
Giardia FBPA inh = blocks Giardia fructose-bisphosphate aldolase activity. A8B2U2. purified Giardia FBPA. Potency, µM (doses to about 59.6 µM), inactives show at the highest dose activity, negative = inhibition, usual class: inhibitors. 290,000 compounds, 0.71% hits. AID 2451; note: potency is the fitted concentration of half-maximal effect; nearly all actives have a fitted effect of over 55% in size
Target sequence (A8B2U2 whole entry, looked up): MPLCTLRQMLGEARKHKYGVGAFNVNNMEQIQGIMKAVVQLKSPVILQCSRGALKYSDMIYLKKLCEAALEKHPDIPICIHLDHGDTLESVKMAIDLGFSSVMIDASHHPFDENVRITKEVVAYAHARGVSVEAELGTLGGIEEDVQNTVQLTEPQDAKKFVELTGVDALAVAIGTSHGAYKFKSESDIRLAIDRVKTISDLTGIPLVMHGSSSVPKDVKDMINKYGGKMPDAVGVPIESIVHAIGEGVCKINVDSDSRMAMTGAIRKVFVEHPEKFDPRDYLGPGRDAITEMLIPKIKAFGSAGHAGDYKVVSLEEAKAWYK
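40 nM FBPA preincubated 10 min at RT with compound (up to 57.5 uM final), then substrate plus GAPDH/TPI/NAD/arsenate coupling and diaphorase/resazurin added. Fluorescence read after 20 min at RT, 525/598 nm.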
HCMV inh = human cytomegalovirus inhibition; HFF cells, HCMV-luciferase reporter, 72 h; stronger effect = lower value; activity change, negative = inhibition, % at 57.5 µM; 410,000 compounds, 4.5% hits; AID 1259415; in the data active = activity change below about -60%; inconclusive = no clear call, values can overlap the other calls; inactive = above about -39%
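HFF cells seeded 16 h at 37C, treated with compounds, infected with luciferase-reporter HCMV at MOI 1 PFU/cell; luciferase read at 72 h post infection, normalized to buffer-only and Salinomycin controls.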
Starred values were filed as active, the others as inactive; i = inactive; ? = inconclusive; / = no result given; [ ] = another dose, or the depositor's remark. Unless noted, calls come from the whole dose curve; as a rule, active = well fitted curve in the direction sought with a large enough effect; inconclusive = small, poorly fitted or top-dose-only effect, or another doubt; inactive = no such curve, though single readings can be large; an effect the other way counts as inactive or inconclusive. % is set by controls: 0 for no effect and ±100 for the full control effect.

SMILES	VACV Venus inh	HCV inhibitor	FMDV antiviral	VACV mCherry inh	Giardia FBPA inh	HCMV inh
O=[N+]([O-])c1cc(-c2ncccn2)c([N+](=O)[O-])s1	/	?	39.8µM*	/	15.8µM*	-27.0
O=C(CNS(=O)(=O)c1ccccc1)OCC(=O)c1c[nH]c2ccccc12	/	9.4%	6.7%	/	/	37.2
CN(C)CC(C)(C)CNC(=O)C1CCN(CCCc2ccccc2)CC1	/	12.6µM*	14.6%	/	?	22.6
Cc1ccc2c(CN3CCN(c4ccc(Cl)c(Cl)c4)CC3)cc(=O)oc2c1	-13.1%	/	0.0%	15.1%	/	9.2
CC(NS(=O)(=O)c1ccc(OCC(=O)Nc2cccc([N+](=O)[O-])c2)cc1)c1ccccc1 (centres undefined)	-17.3%	?	?	?	-0.4%	-4.6
Cc1cccc(OCC(=O)Nc2ccc3nc(Nc4cccc(Cl)c4)cc(C)c3c2)c1	-9.5%	/	-2.2%	-1.8%	/	-63.3*
Cc1ccc(C)c(NC(=O)CN2C(=O)NC(CCc3ccccc3)C2=O)c1 (centres undefined)	9.3%	11.9%	17.7%	-2.4%	/	29.9
Fc1ccc(CNC(=S)NCc2ccccc2)cc1	-0.2%	19.4%	55.4%	-18.6%	-0.8%	-19.1
Cc1ccc(NC(=O)CC2(CC(=O)O)CCCC2)cc1	-3.4%	9.2%	13.8%	-15.1%	11.8%	26.9
Cc1cc(NC(=O)CCl)nn1C	?	?	35.5µM*	?	0.6%	?
O=C(Oc1ccc(NC2=NS(=O)(=O)c3ccccc32)cc1)c1cccnc1	-3.1%	4.0%	-3.6%	i	8.9%	?
COc1cccc(N(CC(=O)NC2CCCCC2)C(=O)CCCC(=O)Nc2ccccn2)c1	5.3%	-1.8%	10.7%	-14.7%	-1.9%	-7.6
CNC(=S)N/N=C/c1c(C)c(C(=O)c2ccc(F)cc2)n2ccccc12	-11.0%	-3.4%	-18.4%	?	-1.4%	-27.1
CC(C)N1CCC(N2CCN(CCCc3ccccc3)CC2CCO)CC1 (centres undefined)	-14.7%	?	-14.1%	?	6.1%	-15.9
CCCOc1ccc(C(=O)CCN2CCCCC2)cc1	-13.5%	-9.5%	-23.0%	/	-4.2%	-26.9
CN(C)[C@@H]1C(=O)C(C(N)=O)=C(O)[C@@]2(O)C(=O)C3=C(O)c4c(O)ccc(Cl)c4[C@@](C)(O)[C@H]3C[C@@H]12	?	0.891µM*	?	?	-5.7%	36.9
CCCCN(C)C(=O)C1CCN(CCCc2ccccc2)CC1	-10.8%	3.4%	-16.8%	-14.2%	-8.9%	18.0
OC1(c2cccnc2)CCN(Cc2ccc3c(c2)CN(Cc2ccsc2)CCO3)CC1	-15.6%	/	-11.2%	-13.3%	/	/
CCOC(=O)C1CCN(C(=O)c2cccc(S(=O)(=O)NCc3ccccc3)c2)CC1	/	-21.0%	16.4%	/	/	0.0
C(=NN1CCCCCC1)c1c[nH]c2ccccc12	6.1%	11.4%	32.8%	?	/	6.3
O=C(CN1CCN(C(C(=O)Nc2cc(C(F)(F)F)ccc2Cl)c2ccccc2)CC1)NC1CC1 (centres undefined)	/	?	39.8µM*	/	/	-22.0
CCC(C)c1ccc(C(C)NC(=S)NCc2ccc(F)cc2)cc1 (centres undefined)	-28.9%	7.08µM*	?	?	23.7%	-66.9*
COc1ccc(-c2nc(CSCC(=O)NCc3ccccc3Cl)c(C)o2)cc1OC	-17.8%	/	?	-2.8%	/	-12.5
Cc1ccc(NC(=O)CCC(=O)N2CCSc3ccccc32)cc1Cl	-4.2%	/	-8.3%	-12.2%	/	-21.9
CCOC(=O)c1c(C)n(-c2ccc(C)cc2)c2c(C(C(C)=O)C(=O)O)c(Br)c(O)c(O)c12 (centres undefined)	?	11.2µM*	0.0%	/	-28.6%	?
Cc1cc(/C=N/NC(=O)c2cc3ccccc3o2)c(C)n1C	/	-19.0%	15.4%	/	2.9%	-29.7
OCCc1ccc(NCCc2cccs2)cc1	4.9%	/	0.0%	11.9%	/	78.9
CCNCC(=O)N1c2ccccc2CCc2ccc(NC(=O)OC(C)C)cc21	-23.5%	?	-27.3%	-11.6%	-13.2%	-19.1
CCOC(=O)N1CCN(C(=O)C(NC(=O)c2ccc(C(C)(C)C)cc2)C(C)C)CC1 (centres undefined)	/	?	-27.8%	/	/	-61.7*

High-throughput results (PubChem BioAssay)
